PLK1 PBD block: inhibitors of human PLK1 polo-box domain binding | hit rate 2.8% among 360,000 | AID 720504 | Plk1 PBD binding of FITC phosphopeptide, fluorescence polarization | Potency, µM, for the others: max response, negative = inhibition, actives largely listed as inhibitors | P53350; further: series mostly up to about 57 µM; on the % scale 0 is the no-effect control and ±100 the full control effect; nearly all actives have a fitted effect of over 65% in size
JMJD2A Tudor: inhibitors of human JMJD2A Tudor domain; O75164; hit rate 4.4% among 390,000; AlphaScreen JMJD2A-Tudor / H3K4me3 peptide binding; Potency, µM (titrated, usually from 114 µM), for inactives: at the top dose activity change, negative = inhibition, usual class: inhibitors; further: on the % scale 0 is the no-effect control and ±100 the full control effect; nearly all actives have a fitted effect of over 50% in size
HP1b binding inh: blocks HP1-beta chromodomain binding to methylated histone tails; AlphaScreen HP1-beta / biotin-H3K9me3 peptide binding; Potency, µM (series often up to 114 µM), without a hit: at the top dose activity change, negative = inhibition, usual class: inhibitors; hit rate 0.56% among 390,000; further: nearly all actives have a fitted effect of over 70% in size
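AlphaScreen: HP1-beta (50 nM) preformed 30 min with biotin-H3(1-18)K9me3 peptide (50 nM) in PBS pH 7.4, 0.01% Tween-20. Compound added for 30 min at RT, then streptavidin donor/nickel chelate acceptor beads (10 ug/mL) for 30 min.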
G9a block: inhibitors of human histone lysine methyltransferase G9a; Q96KQ7; G9a H3K9 monomethylation, AlphaScreen, 2 h; Potency, µM (top dose mostly 102 µM), for inactives: at the top dose activity, negative = inhibition, hits mostly inhibitors; hit rate 8.8% among 350,000; AID 504332; further: on the % scale 0 is the no-effect control and ±100 the full control effect; nearly all actives have a fitted effect of over 75% in size
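Step 1: enzyme (final 20 nM) with compound, 15 min RT. Step 2: substrate peptide 500 nM and SAM 20 uM, 2 h RT. Step 3: anti-H3K9me1 antibody and AlphaScreen beads, 10 min, then plate read.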
Sfp PPTase inh: Sfp phosphopantetheinyl transferase inhibition; Q9F4F7; Biochemical Sfp PPTase activity, qHTS; Potency, µM, inactives show largest response in the series, negative = inhibition, hits mostly inhibitors; hit rate 3.5% among 310,000; AID 1490;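 further: the enzyme is Sfp with the accession as filed and its product quenches rhodamine fluorescence; 0% = enzyme reaction without inhibitor and -100% = no enzyme wells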
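Compounds were incubated with enzyme (final 15 nM) for 15 min at room temperature before substrate addition started the reaction. Fluorescence at 525 nm excitation, 598 nm emission was recorded immediately and after 30 minutes.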
BAZ2B inh: inhibitors of human BAZ2B bromodomain. AlphaScreen BAZ2B-H3K14Ac peptide displacement. Potency, µM (doses to about 114 µM), for the others: at the top dose activity change, negative = inhibition, hits mostly inhibitors. Q9UIF8. hit rate 4.4% among 360,000; further: on the % scale 0 is the no-effect control and ±100 the full control effect; nearly all actives have a fitted effect of over 60% in size
Target sequence (Q9UIF8 whole entry, looked up): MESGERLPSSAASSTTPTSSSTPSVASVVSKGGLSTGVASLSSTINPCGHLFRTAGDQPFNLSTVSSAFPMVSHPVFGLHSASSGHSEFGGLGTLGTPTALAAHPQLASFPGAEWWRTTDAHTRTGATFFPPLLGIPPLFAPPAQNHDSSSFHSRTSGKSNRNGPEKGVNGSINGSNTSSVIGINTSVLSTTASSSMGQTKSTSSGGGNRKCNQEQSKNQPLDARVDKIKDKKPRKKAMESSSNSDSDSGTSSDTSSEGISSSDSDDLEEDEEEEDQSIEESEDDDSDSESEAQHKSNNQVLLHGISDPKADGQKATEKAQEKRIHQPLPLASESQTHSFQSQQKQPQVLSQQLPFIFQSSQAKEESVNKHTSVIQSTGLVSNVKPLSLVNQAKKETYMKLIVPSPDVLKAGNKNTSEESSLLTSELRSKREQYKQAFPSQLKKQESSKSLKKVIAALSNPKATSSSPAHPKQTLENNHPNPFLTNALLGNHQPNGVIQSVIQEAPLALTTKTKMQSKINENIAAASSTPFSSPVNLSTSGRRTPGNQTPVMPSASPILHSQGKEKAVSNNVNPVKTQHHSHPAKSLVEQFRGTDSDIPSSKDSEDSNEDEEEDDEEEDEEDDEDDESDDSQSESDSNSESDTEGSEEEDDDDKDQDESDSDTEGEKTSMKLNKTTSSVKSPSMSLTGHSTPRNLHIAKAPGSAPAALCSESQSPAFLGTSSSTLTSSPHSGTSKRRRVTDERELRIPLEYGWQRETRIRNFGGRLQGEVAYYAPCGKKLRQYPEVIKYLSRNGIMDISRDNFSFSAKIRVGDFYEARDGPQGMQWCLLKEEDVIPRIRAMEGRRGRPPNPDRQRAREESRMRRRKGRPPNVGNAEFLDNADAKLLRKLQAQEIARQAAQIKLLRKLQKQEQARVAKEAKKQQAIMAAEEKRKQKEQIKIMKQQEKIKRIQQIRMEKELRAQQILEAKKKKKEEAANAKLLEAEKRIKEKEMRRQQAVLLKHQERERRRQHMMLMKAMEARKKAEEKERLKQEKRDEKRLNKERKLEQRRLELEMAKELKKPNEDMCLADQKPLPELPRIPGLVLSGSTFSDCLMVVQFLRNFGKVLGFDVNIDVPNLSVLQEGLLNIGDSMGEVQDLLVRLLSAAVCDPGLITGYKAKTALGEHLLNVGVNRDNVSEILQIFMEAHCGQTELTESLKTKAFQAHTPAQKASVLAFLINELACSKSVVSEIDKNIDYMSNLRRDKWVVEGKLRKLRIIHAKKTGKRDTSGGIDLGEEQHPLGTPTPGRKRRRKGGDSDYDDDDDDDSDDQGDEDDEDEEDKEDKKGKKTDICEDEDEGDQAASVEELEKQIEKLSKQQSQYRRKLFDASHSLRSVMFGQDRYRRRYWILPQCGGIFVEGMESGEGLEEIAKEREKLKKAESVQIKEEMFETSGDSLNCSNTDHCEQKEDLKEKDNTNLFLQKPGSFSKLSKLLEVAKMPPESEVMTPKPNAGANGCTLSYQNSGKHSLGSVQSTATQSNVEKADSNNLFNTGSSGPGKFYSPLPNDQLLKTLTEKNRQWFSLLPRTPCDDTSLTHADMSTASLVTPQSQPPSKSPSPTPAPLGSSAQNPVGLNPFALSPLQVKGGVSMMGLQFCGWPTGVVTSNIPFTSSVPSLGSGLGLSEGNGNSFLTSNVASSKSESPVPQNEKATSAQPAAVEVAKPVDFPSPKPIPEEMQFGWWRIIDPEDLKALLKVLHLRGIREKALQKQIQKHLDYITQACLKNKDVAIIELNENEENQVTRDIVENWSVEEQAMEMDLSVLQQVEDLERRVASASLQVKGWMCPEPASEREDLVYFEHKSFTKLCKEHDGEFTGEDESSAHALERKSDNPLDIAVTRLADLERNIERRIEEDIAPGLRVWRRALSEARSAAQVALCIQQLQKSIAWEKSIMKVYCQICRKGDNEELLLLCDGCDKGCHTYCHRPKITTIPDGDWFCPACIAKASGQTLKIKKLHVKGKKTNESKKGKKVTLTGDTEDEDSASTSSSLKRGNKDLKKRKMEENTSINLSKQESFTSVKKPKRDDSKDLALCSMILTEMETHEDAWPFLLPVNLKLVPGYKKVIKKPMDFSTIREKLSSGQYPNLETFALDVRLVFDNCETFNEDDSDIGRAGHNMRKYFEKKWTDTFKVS
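Protein-peptide AlphaScreen: BAZ2B 50 nM, b-H3K14Ac 50 nM, 1x PBS pH 7.4 + 0.01% Tween-20. Preincubation 30 min RT; cpd 30 min RT (top 110 uM); beads 20 min RT, light-protected.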
TbPYK inh: confirmation of Trypanosoma brucei pyruvate kinase inhibitors; shares compounds with PLK1 PBD block; recombinant TbPYK, Kinase-Glo ATP luminescence; Potency, µM (doses to about 76.9 µM), for the others: at the highest dose activity change, negative = inhibition, hits mostly inhibitors; hit rate 67% among 890; AID 720569; further: on the % scale 0 is the no-effect control and ±100 the full control effect; nearly all actives have a fitted effect of over 70% in size
TbPYK orthogonal: orthogonal confirmation of Trypanosoma brucei pyruvate kinase inhibitors; shares compounds with PLK1 PBD block; recombinant TbPYK, ADP-Glo luminescence, 60 min; Potency, µM (top dose mostly 76.9 µM), without a hit: at the highest dose activity change, negative = inhibition, usual class: inhibitors; hit rate 62% among 890; further: on the % scale 0 is the no-effect control and ±100 the full control effect; nearly all actives have a fitted effect of over 75% in size
Starred values were filed as active, the others as inactive; ? = inconclusive; · = no result shown; [ ] = remark or other dose. This is a sample that favours compounds with a hit; in the whole collection about 12% have one here. The call rests on the fitted dose curve; in most records, active means well fitted curve in the direction sought with a large enough effect; inconclusive means small, poorly fitted or top-dose-only effect, or another doubt; inactive means no such curve, though single readings can be large; an effect the other way counts as inactive or inconclusive. Potency means the concentration at half of the fitted maximal effect.

SMILES	PLK1 PBD block	JMJD2A Tudor	HP1b binding inh	G9a block	Sfp PPTase inh	BAZ2B inh	TbPYK inh	TbPYK orthogonal
Cc1ccc(C(=S)N2CCN(Cc3ccccc3)CC2)cc1	8.4µM*	-21%	-6%	?	11µM*	?	8.9µM*	13µM*
Fc1ccc(C[n+]2csc3ccccc32)cc1	12µM*	?	15%	?	45µM*	56µM*	7.9µM*	13µM*
Cc1csc(N=Nc2ccc(N(C)C)cc2)[n+]1[O-]	-2%	·	·	·	·	·	18µM*	12%
Cc1nc(SCc2ccc(O)c([N+](=O)[O-])c2)c([N+](=O)[O-])[nH]1	-30%	22µM*	?	·	18µM*	?	?	13µM*
CNc1nc(-c2ccccc2)[n+](-c2ccc(C)cc2)s1	1.5µM*	20µM*	11µM*	1.4µM*	3.2µM*	7.9µM*	1µM*	1.8µM*
CCc1nc2ccc(C(=O)Nc3ccc(OC)c(OC)c3)cn2c1N(C)Cc1ccc(N(C)C)cc1	4%	·	·	·	·	·	·	·
CC(C)C1Nc2ccc(C(=O)O)cc2C2C=CCC21 (stereo unspecified)	?	32µM*	?	10µM*	28µM*	79µM*	?	?
CC[n+]1c(C)sc2c3ccsc3ccc21	-20%	56µM*	?	1.6µM*	1.4µM*	·	0.28µM*	0.79µM*
Cc1cccc(-c2nc3c(cnn3-c3ccccc3)c(=O)n2-c2ccc(Cl)cc2)c1	·	-8%	22%	-1%[59 µM]	·	-23%	·	·
CCOC(=O)C1=C(N)N(c2ccccc2)C(=O)C1	3µM*	3.5µM*	?	17%[12.7 µM]	6%	-3%	-2%	-2%
C=C(C)Cn1c(SCC(=O)N/N=C/c2cccc(O)c2)nc2ccccc2c1=O	-7%	-12%	16%	-1%[59 µM]	11%	-8%	·	·
O=C1S/C(=C\c2ccc(N3CCOCC3)o2)C(=O)N1c1ccccc1	65%	-4%[11.4 µM]	-9%	5µM*	4µM*	?	?	?
Oc1ccc(/C=N/Nc2ccc(C(F)(F)F)cn2)cc1	7%	-12%	34%	0%	0%	-16%	·	·
O=C(CCCCn1c(=S)[nH]c2ccsc2c1=O)NCc1ccc2c(c1)OCO2	-27%	-33%	17%	10µM*	-14%	?	0.35µM*	1.1µM*
Cc1ccc(Cl)cc1N(C)C(=O)c1cnc(N2CCOCC2)c2ccccc12	·	-16%	21%[57 µM]	12%[59 µM]	·	7%	·	·
CCOC(=O)c1ccc(NC(=O)CN2C(=O)CSC2=O)cc1	-2%	-16%	4%	8%	5%	-1%	1%	-7%
Cc1ccc(S(=O)(=O)NC(C(=O)N2CCOCCOCCOCC2)C(C)C)cc1 (stereo unspecified)	-3%	-2%	10%	28%	11%	3%	·	·
O=C(Nc1cc(S(=O)(=O)N2CCOCC2)ccc1Cl)C1CCC1	-2%	-14%	9%	-5%	·	-6%	·	·
Cc1nonc1C(=O)N/N=C/c1ccc(O)cc1O	-6%	-8%[11.4 µM]	38%	·	5%	-4%	28µM*	-1%
Cc1cccc(C)c1NC(=O)[C@H](C)N	·	·	·	35%[21.5 µM]	-1%	·	·	·
CCOc1ccc(NC(=O)CSc2ccc3ccccc3n2)cc1	·	-9%	4%	-1%[59 µM]	·	4%	·	·
Cc1c(CBr)[n+](=O)c2c(n1[O-])C(Br)CCC2Br (stereo unspecified)	27µM*	20µM*	-26%	7.9µM*	11µM*	28µM*	1.1µM*	3.5µM*
Cc1ccc(NC(=O)CC(C)CC(=O)NCc2ccccc2)cc1Cl (stereo unspecified)	-4%	-14%	61%	17%	19%	-10%	·	·
O=c1[nH]c(=O)n(C2CC(O)C(CO)O2)cc1Br (stereo unspecified)	-1%	79µM*	-12%	·	·	·	13µM*	28µM*
C[C@H]1CCC/C=C/[C@@H]2C[C@H](O)C[C@H]2[C@H](O)[C@H](S(=O)c2ccc(O)cc2)CC(=O)O1 (stereo partly specified)	11µM*	40µM*	?	·	·	·	18µM*	13µM*
O=C1CC(Sc2nnnn2-c2ccccc2)C(=O)N1c1cccc(Cl)c1 (stereo unspecified)	?	-7%	27%	0.89µM*	13µM*	-1%	28µM*	32µM*
Cc1ccc(S(=O)(=O)n2c([N+](=O)[O-])cnc2C)c(C)c1C	21µM*	?	?	-1%[59 µM]	-8%	0%	4%	-4%

Bioassay records deposited in PubChem by National Center for Advancing Translational Sciences (NCATS).
